Assay results from ChEMBL document CHEMBL3988442, “University of Dundee, Small-Polar-MMV Screening Library” (2021).
Out of some 48,000 compounds screened, about 13,000 (27%) showed an effect of 50% or more. The list shows a part of the results.

test system: Wolbachia pipientis; assay: Anti-Wolbachia Cell-Based Screen; format: functional; parameters: scale not given: in the data most compounds retested in dose-response had high values; conditions: 5 µM

| Compound | Percent Effect |
| --- | --- |
| CC1CN(C)c2ccccc2CN1C(=O)c1ccncc1 (stereo unspecified) | -3.17% |
| CC(C)N(C)Cc1noc2c1CN(C(=O)c1ccsc1)CC2 | 5.959% |
| CN(C)C(=O)N1CCC(C(=O)NCCNc2ncccc2C#N)CC1 | -1.068% |
| CS(=O)(=O)CC(=O)N1C[C@@H]2COC[C@]2(c2nnc(C3CC3)o2)C1 | -25.79% |
| CC(C)(C)n1nnnc1CN(Cc1ccccc1)Cc1ccccc1Cl | 144.9% |
| Cc1ccccc1CN(CC(=O)O)C(=O)COCC1CC1 | -13.15% |
| COc1ccccc1C1CNC(=O)c2nc(-c3cnn(C)c3)[nH]c2C1 (stereo unspecified) | -3.18% |
| Cc1cn2c(=O)c(-c3ccnc(NC4CCOCC4)n3)cnc2s1 | 101.9% |
| CC(C)(C)c1nnc(CN2CCC(c3cc4ccccc4[nH]3)CC2)o1 | 4.334% |
| CNC(=O)[C@@]12CCO[C@@H]1CCN(S(=O)(=O)c1cccc(F)c1)C2 | -9.413% |
| CCCN1CCC(NN2CCN(C)CC2)CC1 | 6.891% |
| CN(C)C(CNCc1nc(-c2ccsc2)no1)c1cccs1 (stereo unspecified) | 32.89% |
| O=C(Nc1cccnc1)C1CCN(c2cc(-n3ccnc3)ncn2)CC1 | 4.084% |
| CC(C)c1cc(C(=O)N2CCOC3(CCNCC3)C2)no1.O=C(O)C(F)(F)F | -1.615% |
| Cc1cnc(N2CCC3(C2)C(=O)N(C)CCN3Cc2cccnc2)nc1.O=C(O)C(F)(F)F.O=C(O)C(F)(F)F (stereo unspecified) | 1.691% |
| Cc1cc(C)nc(N2CCC(c3cncc(-n4ccnc4)n3)CC2)n1 | 132.5% |
| Cc1ccc(C(=O)N2CCCN(C)c3ccc(F)cc32)o1 | 112.2% |
| CCC[C@H]1CN(c2nc(CO)cs2)C[C@@H]1NC(=O)C1(COC)CC1 | 96.14% |
| O=C(c1ccoc1)N1CCC2(C1)CN(c1ncc(F)cn1)C2 | 0.03212% |
| CN(CC(=O)NCC(F)(F)F)Cc1cccc2c1OCCO2 | -18.06% |
| Cn1cc(NC(=O)c2ccccn2)cc(Cl)c1=O | -1.878% |
| COc1cc(C(C)NCc2scnc2C)ccc1SC(F)F (stereo unspecified) | -45.23% |
| Cc1cc(C)nc(Nc2cccc(C3CCCN(C)C3)n2)n1.O=CO (stereo unspecified) | -4.261% |
| O=C(NCC(CO)Cc1cccc(OC(F)(F)F)c1)c1cnccn1 (stereo unspecified) | 103% |
| Cc1noc(C)c1NC(=O)CCn1cc(Br)ccc1=O | 5.297% |
| Cc1oc(-c2ccsc2)nc1CC(=O)NCCS(C)(=O)=O | -2.536% |

| Compound | Percent Effect |
| --- | --- |
| CCN(C)C[C@@H]1CN(S(=O)(=O)c2cccc(C#N)c2)C[C@@H]1CO | -4.035% |
| COCCOCCNC(=O)N1CCN(c2ccccc2C#N)CC1 | 9.744% |
| CNC(=O)c1cccc(C2CNCCN2C(=O)c2cccc(F)c2)c1.Cl (stereo unspecified) | 87.98% |
| CNC(=O)c1cccnc1NCCOc1ccccc1 | 11.05% |
| Cn1nc(C(=O)N2CCCC2)c2c1CN(CC1CCOCC1)C2 | -10.68% |
| O=c1ccc2c([nH]1)CCC(NCc1ccncc1)C2 (stereo unspecified) | 106.2% |
| CCn1cc(CN2CCCN(C(=O)CCc3ccccc3)CC2)cn1 | 96.36% |
| O=C(NCc1sc2ccccc2c1Cl)c1cc2n(n1)CCNC2 | 92.76% |
| Cn1cc(C2CCCN2C(=O)Cc2coc(-c3ccccc3)n2)cn1 (stereo unspecified) | -3.572% |
| COc1c(CNC2CCN(C(C)(C)C)CC2)c(C(C)C)nn1C | 2.143% |
| COCC(=O)N1CCCn2c(CN3CCCCC3)nnc2C1.O=C(O)C(F)(F)F | -12.43% |
| O=C(NC1CC1)C1CNCCN1C(=O)COc1ccc2c(c1)OCO2 (stereo unspecified) | 8.797% |
| CC(C)N(C)C(=O)c1coc(CN2CCN(c3ccccc3F)CC2)n1 | -13.9% |
| CC(=O)NC[C@]1(O)CCN(C(=O)c2ccc(F)c(Cl)c2)C[C@H]1O | 117.5% |
| Cc1noc(C2CCC3(CCN(C(=O)c4ccncn4)CC3)O2)n1 (stereo unspecified) | 97.14% |
| CCN(C)c1ncnc2c1CCN(C(=O)c1ccccn1)CC2.O=C(O)C(F)(F)F.O=C(O)C(F)(F)F | -0.1551% |
| Cc1ccc(CNC2(Cc3cc(CO)on3)COC2)o1 | -19.01% |
| NC(=O)NCC1CCCCN1C(=O)c1cccc(C(F)(F)F)c1 (stereo unspecified) | 3.602% |
| N#Cc1cccc(N2CC3(CCN(C(=O)c4cccnc4)C3)CC2=O)c1.O=C(O)C(F)(F)F (stereo unspecified) | 6.163% |
| Cc1nccn1CCN(C)C(=O)c1cn(CC2CCCCC2)nn1 | 121.2% |
| CN(C)Cc1cnc(C2CCN(C(=O)c3cc(F)cc(F)c3)C2)[nH]1 (stereo unspecified) | 116.9% |
| Cc1cc(C)n(CC2CCCN2Cc2c(C)noc2C)n1 (stereo unspecified) | 3.056% |
| NC(=O)c1cccc(CCNCc2cccs2)c1 | 0.5417% |
| Cc1nc(C2CCCN2CC(=O)N2CCCc3ccccc32)no1 (stereo unspecified) | -7.265% |
| Cn1c(NCC(=O)N2CCCCC2)c(C#N)c(=O)n(C)c1=O | -4.549% |
